Each structure is given as a SMILES string. Screen size: about 360,000 compounds; about 11,000 (3.1%) were called active. Entries that show only a call come without a potency. Inconclusive results (about 4%) are left out. Calls come from the whole dose curve; as a rule, active = well fitted inhibition curve with a large enough effect; inconclusive = small, poorly fitted or top-dose-only effect; inactive = no such curve, though single readings can be large or run the other way. The sample as a whole holds a higher share of actives than the screen did.
Potency is the fitted concentration of half-maximal effect.

In the experiment the target is Schistosoma mansoni thioredoxin glutathione reductase (TGR) (UniProt Q962Y6). As to the kind of experiment: qHTS Assay for the Inhibitors of Schistosoma Mansoni Peroxiredoxins. Note: nearly all actives have a fitted effect of over 60% in size. The conditions noted are these: purified TGR, DTNB reduction, TNB absorbance 405 nm; series mostly up to 114 µM. The method, boiled down:
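Kinetic colorimetric format: TGR-catalysed, NADPH-driven DTNB reduction monitored via TNB absorbance. Enzyme dispensed at 20 nM; compound exposure 15 min at room temperature before reaction start.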
For orientation: In qHTS, concentration-response curves come from the screen itself.
In the case of `COc1ccc(C(CC(=O)N2CCN(c3ccccc3)CC2)c2c(O)cc(OC)cc2OC)cc1` (stereo not drawn), the Potency entry is “inactive”.
The figure for `COc1ccc(NC2CC(=O)N(C)C2=O)cc1` (stereo not drawn) is 15.8 µM (active); for `O=C(NC1CCCCC1)c1ccc2c(c1)N(Cc1ccc(Cl)cc1)C(=O)c1ccccc1S2=O` (stereo not drawn) it is “inactive”.
The entry for `CC(=O)NCC(O)c1ccc([N+](=O)[O-])cc1` (stereo not drawn) is “inactive”.
With `CCCc1cc(-c2nc(-c3ccc(C)cc3)cs2)ccn1`, the Potency result is “inactive”.
The entry for `O=c1[nH]c2cc(Br)ccc2n2cccc12` is “inactive”; for `CN1CCN(C(=O)C2=C[C@H](c3ccc4c(c3)OCO4)C[C@H](OCc3ccc(CO)cc3)O2)CC1` it is “inactive”; for `COc1ccc(CCNC(=O)CCc2c(C)nc3c(c(C)nn3-c3ccc(C)c(C)c3)c2C)c(OC)c1OC` it is “inactive”.
For `COC(=O)C1=C(C)N(C)C(C)=C(C(=O)OC)C1c1cccc(Br)c1` the value was “inactive”; for `COC(=O)c1ccc(-c2c(-c3ccccc3)ncc3cc(OC)c(OC)cc23)cc1`, 14.1 µM (active); for `COc1ccc(N2C(=O)CC(Nc3ccc(F)cc3)C2=O)c([N+](=O)[O-])c1` (stereo not drawn), “inactive”.
For `Cc1ccc(CN2CCCn3nc(C(=O)NCc4ccccc4Cl)cc3C2=O)cc1` the value was “inactive”; for `COc1cc(OC)c(C(=O)OCC(=O)N2CC(=O)Nc3ccccc32)cc1OC`, “inactive”.
Regarding `O=C(Nc1cccc([N+](=O)[O-])c1)c1ccc2c(c1)OCO2`, the Potency result is “inactive”.
For `CCOC(=O)C1CCCN(C(=O)c2cncc(Br)c2)C1` (stereo not drawn) the value was “inactive”; for `CCOc1ccc(NC(=O)CCc2c(C)nn(-c3ccc(N4CCCC4)nn3)c2C)cc1`, “inactive”; for `CCCCn1c(=O)c2oc3ccccc3c2n(CC(=O)Nc2ccccc2OC)c1=O`, “inactive”.
Take `CC(=O)c1cc(-c2ccccc2)n(CC(=O)NC2CCCCC2)c1C`: the Potency result is “inactive”.
The figure for `CCC1CCCCN1C(=O)Nc1cccc(NC(=O)N2CCCCC2CC)c1` (stereo not drawn) is 39.8 µM (active).
For `CCN(CC)S(=O)(=O)c1ccc(C(=O)N=c2sc3cccc(OC)c3n2C)cc1` the value was “inactive”.
With `CCCCCCC(=O)N(O)C1CC(=O)N(c2ccccc2)C1=O` (stereo not drawn), the Potency was 0.282 µM (active).
On to `O=C(CN1C(=O)COc2ccccc21)Nc1ccc(F)cc1`, for which the Potency was 70.8 µM (active).
The entry for `CC(NC(=O)c1cc(Sc2ccc(F)cc2F)nc2ccccc12)c1ccccc1` (stereo not drawn) is “inactive”.
For `O=C(Nc1ccc(OC(F)(F)F)cc1)C1CCCN(S(=O)(=O)c2ccc(Br)s2)C1` (stereo not drawn), the Potency entry was “inactive”.
For `Cc1cc(C)cc(OCC(=O)Nc2c(C(=O)c3ccccc3)oc3ccccc23)c1` the value was “inactive”; for `Cc1ccsc1C1C(C#N)=C(N)OC2=C1C(=O)CC(C)(C)C2` (stereo not drawn), “inactive”.
For `COc1cccc(CN2CCc3nc(SCC(=O)Nc4ccccc4)[nH]c(=O)c3C2)c1`, the Potency result was “inactive”.
Regarding `O=C(CC1C(=O)NCCN1Cc1ccc(-c2ccccc2)cc1)NCC1CCOCC1` (stereo not drawn), the Potency result is “inactive”.
The figure for `CN(C)CCCn1c(N)c(C#N)c2nc(C#N)c(C#N)nc21` is 20 µM (active).
Take `CC(C)N(C)C(=O)CCc1nnc(CCc2c[nH]c3ccccc23)o1`: the Potency result was “inactive”.
The entry for `CCN(CC)CCNC(=O)Cn1ncc2c3ccccc3n(Cc3ccccc3C)c2c1=O` is “inactive”; for `CC(=O)Nc1ccc(NC(=O)CCCc2nc(-c3ccc(C(C)(C)C)cc3)no2)cc1` it is “inactive”; for `COC(=O)c1ccc(NC(=O)C(C)N2C(=O)c3ccccc3C2=O)cc1` (stereo not drawn) it is “inactive”.
The figure for `Cc1cc(Cl)ccc1N1C(=O)CC(SCCC(=O)O)C1=O` (stereo not drawn) is 39.8 µM (active); for `COc1ccc(N2C(=O)CNC2=S)cc1` it is “inactive”; for `CCOc1cccc(CC(=O)N2CCc3c([nH]c4ccccc34)C2c2ccc(OC)cc2)c1OCC` (stereo not drawn) it is “inactive”.
For `O=C(CSc1nc(=O)n(Cc2cccnc2)c2c1CCC2)Nc1ccc(F)cc1F` the value was “inactive”; for `COc1ccc(CCNC(=O)C(Sc2ccccn2)c2ccccc2)cc1OC` (stereo not drawn), “inactive”; for `O=C(c1cc(-c2ccco2)nc2ccccc12)N(Cc1nnc(-c2ccc(Cl)cc2)o1)C1CC1`, 8.91 µM (active).
As for `CCN(CCCNC(=O)c1cc(Nc2ccc(OC)cc2)nc2ccccc12)c1cccc(C)c1`, the Potency entry is “inactive”.
The entry for `COc1ccc(NC(=O)C2CCCN(S(=O)(=O)c3cccc4nonc34)C2)cc1Cl` (stereo not drawn) is “inactive”.
The entry for `Cc1ccc(-c2onc(C)c2C)cc1S(=O)(=O)Nc1ccccn1` is “inactive”; for `CCOC(=O)C1CCCN(CC(=O)Nc2cc(C)c3c(=O)oc4ccccc4c3n2)C1` (stereo not drawn) it is “inactive”; for `COc1ccc(CC(=O)N2CC(=O)Nc3ccc(Br)cc3C2c2ccc(F)cc2)cc1OC` (stereo not drawn) it is “inactive”.
For `c1ccc(CSc2nnc(-c3ccco3)c(-c3ccco3)n2)cc1` the value was 2.82 µM (active); for `OCc1cnc(SCc2ccc(F)cc2)n1Cc1ccc(F)cc1`, “inactive”; for `O=C(OCN1C(=O)c2ccccc2C1=O)/C(=C\c1ccco1)NC(=O)c1ccccc1`, “inactive”.
Regarding `COc1ccc(CCNC(=O)c2ccc3c(c2)sc2nc(-c4ccc(C)cc4)cn23)cc1OC`, the Potency result is “inactive”.
For `CCC(=O)N1CCc2cc(Br)cc(S(=O)(=O)CCC(=O)N3CCN(c4ccc(F)cc4)CC3)c21` the value was “inactive”.
As to `Cc1cc(C)c2c(NC(=O)C3CC3)nn(C)c2n1`, the Potency result was “inactive”.
The entry for `Cc1cccc(N2CCN(C(=O)c3ccc(Nc4nc5ccccc5n5nnnc45)cc3)CC2)c1C` is “inactive”; for `CCOC(=O)c1ccc(NC(=O)C2CC(=O)N(c3ccc(C(C)C)cc3)C2)cc1` (stereo not drawn) it is “inactive”.
The entry for `CCOc1cc(/C=C(\C#N)C(=O)Nc2ccccc2C)ccc1OCc1cc(=O)n2nc(CC)sc2n1` is “inactive”.
In the case of `O=C(Nc1ccc(Cl)cc1)C1c2cccc[n+]2CC(=O)N1Cc1ccc2c(c1)OCO2` (stereo not drawn), the Potency is 20 µM (active).
For `Cc1cc(C)cc(OC(C)C(=O)Nc2nc3c(s2)CCCC3)c1` (stereo not drawn) the value was “inactive”; for `CCOC(=O)C(=CNc1cccc(C)n1)C(=O)OCC`, “inactive”; for `COC(=O)c1cc(NC(=O)CCc2c(C)nc3c4c(C)cc(C)nc4nn3c2C)cc(C(=O)OC)c1`, “inactive”.
The figure for `CCOC(=O)C1CCCN(C(=O)c2ccc(CS(=O)(=O)c3ccc(Br)cc3)o2)C1` (stereo not drawn) is 20 µM (active).
With `c1ccc(-n2nnnc2N2CCOCC2)cc1`, the Potency entry is “inactive”.
For `CC1CSc2nnc(CCc3ccccc3)n21` (stereo not drawn), the Potency result was “inactive”.
For `O=C(NNS(=O)(=O)Cc1ccccc1)c1ccc([N+](=O)[O-])cc1` the value was “inactive”.
For the compound `O=C(Nc1cccc(-c2nc3ccccc3o2)c1)c1cccc(Br)c1`, the Potency result is “inactive”.
The entry for `O=C(CC(c1cccs1)N1Cc2ccccc2C1=O)Nc1ccc(F)c(F)c1` (stereo not drawn) is “inactive”.
Regarding `C=Cc1ccc(Cn2c(C(=O)O)c(CNC3CCCC3)c3ccc(C)cc32)cc1`, the Potency entry was “inactive”.
The figure for `COc1ccc2c(c1OC)C(=O)OC2Nc1nc(-c2ccccc2)cs1` (stereo not drawn) is 3.16 µM (active); for `CN1CCN(c2oc(-c3ccc(COc4ccc(Cl)cc4)o3)nc2C#N)CC1` it is “inactive”; for `Cc1cc2cc(CNC(=O)c3cccs3)ccc2[nH]1` it is 31.6 µM (active).
The entry for `COc1cccc(C(C(=O)NC2CCCC2)N(C(=O)c2ccco2)c2cccc(C(C)=O)c2)c1OC` (stereo not drawn) is “inactive”; for `O=C(Nc1ccc(CN2CCOCC2)cc1)c1cc(Cl)ccc1Cl` it is “inactive”; for `CN(C)c1ccc(NC(=O)CSc2nc(-c3ccco3)cc(C(F)(F)F)n2)cc1` it is “inactive”.
In the case of `Cc1cccn2c(=O)c3cc(C#N)c(=O)n(CCCN4CCOCC4)c3nc12`, the Potency was 25.1 µM (active).
The entry for `COc1ccc(/C=C/c2noc(-c3ccccc3O)n2)cc1OC` is “inactive”; for `Cc1ccc2c(=O)c(C(=O)c3ccc(Cl)cc3)cn(CC(=O)NC3CCCCC3)c2n1` it is “inactive”.
For `CCc1ccccc1NC(=O)[C@@H]1CCC(=O)N1C1OC(=O)c2c1ccc(OC)c2OC` (stereo partly drawn) the value was “inactive”.
For `Cc1cccc(NC(=O)N2CCN(C)c3ncccc32)c1C` the value was “inactive”; for `CCOc1ccccc1C(=O)NCC(c1ccc(N(C)C)cc1)N1CCCC1` (stereo not drawn), “inactive”; for `O=C(NCc1ccco1)c1cccn2c(=O)c3c4c(sc3nc12)CCCC4`, 12.6 µM (active).
In the case of `COc1ccc(N2CCN(c3cc(C)nc4nncn34)CC2)cc1`, the Potency entry was “inactive”.
Take `CCOCCCn1c(SCC(=O)Nc2ccc(CC)cc2)nc2ccccc2c1=O`: the Potency result was “inactive”.
The entry for `CCOC(=O)c1sc(NC(=O)CCN2CCOCC2)c(C(=O)OCC)c1C` is “inactive”; for `CCCNC(=O)C1CCC(Cn2c(=O)c3sccc3n(Cc3ccccc3F)c2=O)CC1` (stereo not drawn) it is “inactive”.
The entry for `CCOC(=O)c1c(NC(=O)c2ccc(S(=O)(=O)N3CCCC(C)C3)cc2)sc2c1CCN(C(C)C)C2` (stereo not drawn) is “inactive”; for `COc1ccc(N2C(=O)CC(Sc3n[nH]c(-c4ccc(C)cc4)n3)C2=O)cc1` (stereo not drawn) it is 0.708 µM (active).
The entry for `O=C(CCc1nc(CN2CCN(S(=O)(=O)c3ccc(Cl)cc3)CC2)no1)N1CCCCC1` is “inactive”; for `CCN1N=C(c2ccccc2)CCC1=O` it is “inactive”.
With `Cc1cccc(-n2ncc(Cl)c(Cl)c2=O)c1`, the Potency is 28.2 µM (active).
For `O=C(c1cccc([N+](=O)[O-])c1)N1CCN(C(=O)c2ccco2)CC1` the value was “inactive”; for `O=C(CNS(=O)(=O)c1ccccc1)N1CCN(C(=O)c2ccco2)CC1`, “inactive”; for `CCc1nnc(SCc2nc(-c3cccc(C)c3)oc2C)c2cc3sc(C)cc3n12`, “inactive”.
For `O=C(CSc1nc2c(c(=O)[nH]1)CN(Cc1ccc(F)cc1)CC2)Nc1ccccc1Cl` the value was “inactive”; for `C=CCOc1cccc(C2C(C(=O)c3ccc(C)o3)=C(O)C(=O)N2c2nnc(C)s2)c1` (stereo not drawn), 28.2 µM (active).
For `CCN(CC(=O)Nc1c(F)cccc1F)C(=O)c1ccc(Sc2nncn2C)c([N+](=O)[O-])c1` the value was “inactive”; for `CCOc1cc(C(=O)Nc2nnc3n2CCS3)cc(OCC)c1OCC`, “inactive”.
As for `O=C(O)CCCn1c(=O)c2cccn2c2ccc(F)cc21`, the Potency result is “inactive”.
For `CSc1ncc(Cl)c(C(=O)Nc2ccc(S(=O)(=O)N3CCCC(C)C3)cc2)n1` (stereo not drawn) the value was “inactive”.
With `O=C(CSc1ncc(S(=O)(=O)c2ccc(Br)cc2)c(=O)[nH]1)Nc1ccc2c(c1)OCCO2`, the Potency result was “inactive”.
The entry for `CCCOC(=O)CC1C(=O)NCCN1Cc1ccc(F)cc1` (stereo not drawn) is “inactive”; for `O=C(Cc1ccc(S(=O)(=O)N2CCCC2)s1)NC1CCCCCC1` it is “inactive”.
